Hit rate of the full screen: of about 200,000 compounds, about 4,500 (2.2%) were called active. Inconclusive results (about 12%) are left out. This excerpt belongs to a sample that is enriched for actives. More than one record can exist for a structure, and the calls need not agree. A number with no mark means an inactive call. Calls follow the shape of the dose curve; as a rule, active = well fitted inhibition curve with a large enough effect; inconclusive = small, poorly fitted or top-dose-only effect, or effect the other way; inactive = flat fitted curve, though single readings scatter.
Potency is read from the fitted curve at half-maximal effect.

Chain of Cruzipain (Trypanosoma cruzi) (P25779 123-467 limits assumed): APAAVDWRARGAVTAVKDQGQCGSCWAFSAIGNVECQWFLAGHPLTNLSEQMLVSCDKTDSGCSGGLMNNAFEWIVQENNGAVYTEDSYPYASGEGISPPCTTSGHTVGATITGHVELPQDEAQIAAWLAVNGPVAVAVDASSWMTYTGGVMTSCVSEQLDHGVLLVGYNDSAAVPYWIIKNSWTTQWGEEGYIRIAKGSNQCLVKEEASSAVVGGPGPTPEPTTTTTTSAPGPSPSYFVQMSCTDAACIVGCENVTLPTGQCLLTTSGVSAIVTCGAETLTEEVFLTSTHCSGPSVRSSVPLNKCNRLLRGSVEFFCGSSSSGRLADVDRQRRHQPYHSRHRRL

The target of the experiment is Cruzipain (Trypanosoma cruzi) (UniProt P25779). Kind of experiment: qHTS Assay for Promiscuous and Specific Inhibitors of Cruzain (without detergent). Also: nearly all actives have a fitted effect of over 40% in size.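 As to max response, negative = inhibition: plate controls were enzyme without inhibitor for no effect and buffer without enzyme for full effect.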 As to conditions: purified cruzain, Z-FR-AMC fluorescence, no detergent. In a few lines:
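Purified cruzain at 1.5 nM, pre-incubated 15 min with compound at room temperature in 100 mM sodium acetate pH 5.5, 5 mM DTT, 0.00005% Triton X-100. Reaction started with 2 uM Z-FR-AMC; AMC fluorescence increase over 60 s gives rate.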
A general note: In qHTS, concentration-response curves come from the screen itself.
As to `CCOC(=O)c1cccc(NS(=O)(=O)c2cn(C)c(C)n2)c1`, the max response, negative = inhibition is 6.22%. Take `COc1ccc(-c2c3c(=O)n(C)c(=O)n(C)c3cn2NC(C)=O)cc1`: the max response, negative = inhibition is -4.34%.

`Cc1ccccc1CSc1nc(-c2ccccc2)nc2c1Cc1c(CO)cnc(C)c1O2`: the max response, negative = inhibition was -5.34%.

For the compound `CCCN(CCC)CCNC(=O)Cn1cnc2sc(C)c(S(=O)(=O)N3CCC(C)CC3)c2c1=O`, the max response, negative = inhibition is -2.05%.

Take `CCCCN1CC(c2nc3ccccc3n2CCCCOc2ccc(C)cc2C)CC1=O` (configuration not stated): the max response, negative = inhibition is 1.93%. As for `COc1ccc(C)cc1NC(=O)C(Sc1ccccc1)c1ccccc1` (configuration not stated), the max response, negative = inhibition was -12.8%. On the same count and under the same terms, the value for `CCOC(=O)N1CCN(C(=O)c2cc3c(ccc4ccccc43)oc2=O)CC1` was -18.3%; that for `Cc1ccc(-c2nnc(SCC(=O)NCc3ccccc3)nc2-c2ccc(C)cc2)cc1` was -17.5%; that for `Cc1ccc(NC(=O)CSc2nc3c([nH]c4ccccc43)c(=O)n2-c2ccccc2)c(C)c1` was 12.6%. On to `COc1ccc(-c2nn(-c3ccccc3)cc2/C=N/Nc2ccccn2)cc1OC`, for which the max response, negative = inhibition is 18.4%. In the case of `CC(C)=C(NC(=O)c1ccco1)C(=O)NCCc1nc2ccccc2[nH]1`, the max response, negative = inhibition was -27.9%. In the case of `Cc1ccc(C(=O)NCCSc2c(C)[nH]c3ccccc23)cc1C`, the max response, negative = inhibition is 13.2%. Regarding `c1ccc2cc3c(NCCN4CCOCC4)ccnc3cc2c1`, the Potency was 25.1 µM (active). Turning to `CCn1c(C)c(C)c2cc(C(=O)N3CCN(c4cccc(C)c4C)CC3)ccc21`, the max response, negative = inhibition is -25.1%. In the case of `O=C(COc1ccc([N+](=O)[O-])cc1)Nc1ccc(N2CCCC2)cc1`, the Potency was 7.94 µM (active). Take `Cc1ccc(Cc2cnc(NC(=O)/C(C#N)=C/c3ccc(-c4cccc([N+](=O)[O-])c4)o3)s2)cc1`: the Potency is 3.16 µM (active). As to `CCOC(=O)c1cc(-c2ccccc2)n(-c2cccc(C(=O)Nc3cc(OC)cc(OC)c3)c2)c1C`, the max response, negative = inhibition is -4.47%.

Consider `Fc1cccc(-n2ncc3c2ncn2nc(-c4ccccc4Cl)nc32)c1`, for which the max response, negative = inhibition was -11.9%.

For `Cc1ccc(S(=O)(=O)N2CC(=O)Nc3ccccc32)cc1C`, the max response, negative = inhibition is 2.47%. For `COc1cccc(NC(=O)c2csnn2)c1`, the max response, negative = inhibition was -5.7%.

As for `Cc1cc(C(=O)COC(=O)CNC(=O)c2ccc(F)cc2)c(C)n1Cc1ccco1`, the Potency is 15.8 µM (active). Regarding `Cc1ccc(CNC(=O)CCC(=O)N2CC(C)Sc3ccccc32)cc1` (configuration not stated), the max response, negative = inhibition was 3.17%.

Regarding `Cc1ccc(S(=O)(=O)c2c(COC(=O)c3cccc(Cl)c3)c(-c3ccccc3)nn2C)cc1`, the Potency was 25.1 µM (active). As to `Cc1ccc2onc(CC(=O)N3CCN(c4ccc(Cl)cc4)CC3)c2c1`, the max response, negative = inhibition is 7.92%. As for `Cc1ccc(NC(=O)CSc2nc3c(c(=O)[nH]2)CN(Cc2ccc4c(c2)OCO4)CC3)cc1C`, the max response, negative = inhibition was -8.7%. As to `O=C(Cn1nc(Cc2cccnc2)c2ccccc2c1=O)N1CCN(c2ccccc2F)CC1`, the max response, negative = inhibition is -3.19%. Take `CCCCC(=O)Nc1nc(C)c(-c2csc(Nc3ccc(Cl)cc3)n2)s1`: the Potency was 7.94 µM (active). With `CC(C)NC(=O)CSc1nnc(COc2ccccc2Cl)o1`, the max response, negative = inhibition was -5.33%. Same read-out and setting: the value for `CC(C)Nc1nc(N(c2ccccc2)c2ccccc2)nc(-n2ccnc2)n1` was 11.1%.

With `Cc1cc(C)c(NC(=O)CS(=O)CC(=O)Nc2cccnc2)c(C)c1` (configuration not stated), the max response, negative = inhibition was -6.14%. On the same count and under the same terms, the value for `COc1ccc(C(CC(=O)O)NC(=O)Cc2ccccc2)cc1` (configuration not stated) was 10.2%. Take `Cc1ccc(NC(=O)c2cc3cc(C)ccc3n2C)cc1`: the max response, negative = inhibition was -3.53%. Turning to `COc1ccccc1NC(=O)c1oc2ccccc2c1NC(=O)C(C)C`, the max response, negative = inhibition is -10.9%. `COc1ccccc1CNC(=O)NCc1noc2ccc(C)cc12`: the max response, negative = inhibition was -3.84%. Turning to `Cc1ccc(C)c(Cn2c(=O)n(CCC(=O)NCc3ccc4c(c3)OCO4)c(=O)c3sccc32)c1`, the max response, negative = inhibition is -5.68%.

On to `COc1ccc(Cl)cc1NC(=O)CCn1c(=O)c2cccn2c2ccccc21`, for which the max response, negative = inhibition was 26.4%.

Consider `COc1ccccc1-c1nnc(C2CCN(C(=O)c3ccc(Cl)cc3)CC2)o1`, for which the max response, negative = inhibition was -7.8%.

Turning to `Oc1ccc(-c2nc3ccc(Cl)cn3c2Nc2ccc3c(c2)OCO3)cc1`, the max response, negative = inhibition is -3.92%. Regarding `COC(=O)c1c(-c2cccs2)csc1NC(=O)CSc1ncnc2sc(C)c(C)c12`, the Potency was 6.31 µM (active). Take `CCOc1ccccc1Nc1nnc(SCc2ccc(C(=O)OC)o2)s1`: the max response, negative = inhibition is 2.33%. On the same count and under the same terms, to `Cn1nnc2c(N3CCN(c4ccccc4)CC3)ncnc21` belongs -1.23%. On the same count and under the same terms, the value for `COc1ccc(F)cc1S(=O)(=O)Nc1ccc2c(c1)OCO2` was 9.18%. The same measure, in the same setting: to `CCOc1ccc(S(=O)(=O)c2cn(Cc3ccccc3)c3ccc(OCC)cc3c2=O)cc1` belongs -17.9%. Consider `Nc1nc(SCc2ccccc2Cl)n[nH]1`, for which the max response, negative = inhibition was 3.93%. With `COc1cc(OC)c2c(-c3cccc(-c4cccc(N)c4)c3)cc(=O)oc2c1`, the Potency was 11.2 µM (active).

As to `CCOc1ccc2nc(Cl)c(C3CC(c4ccccc4)=NN3C(=O)c3cccs3)cc2c1` (configuration not stated), the Potency was 7.94 µM (active).

In the case of `CCCCCN1CC(O)=C(c2nc(-c3ccc(Cl)cc3)cs2)C1=N`, the Potency was 5.01 µM (active). Consider `CCCC12CN3CC(CCC)(CN(C1)C3c1c[nH]c3ccc(OC)cc13)C2=O` (configuration not stated), for which the max response, negative = inhibition is 15.7%. For the compound `Cc1[nH]c2ccccc2c1C(c1ccccc1)c1cccs1` (configuration not stated), the max response, negative = inhibition is 3.04%.

For `CC(C)c1ccc2c(c1)c(SC(C)(C)C)c(CC(C)(C)C(=O)O)n2Cc1ccc(Cl)cc1`, the Potency is 7.94 µM (active) and the max response, negative = inhibition is 1.55%. In the case of `Cc1ccc(N2C(=O)C(Cc3ccccc3)NC2=S)cc1` (configuration not stated), the max response, negative = inhibition was -8.99%. Consider `N#Cc1cc([N+](=O)[O-])ccc1Oc1cccc(/C=N/NC(=O)c2ccc(Cl)cc2)c1`, for which the Potency was 20 µM (active). Take `Cc1ccc(Nc2nnc(SCC(=O)c3cc4ccccc4o3)s2)cc1C`: the Potency was 15.8 µM (active).

As for `CC1=CC(=C(C#N)c2nc3ccccc3s2)C=C(C)N1c1ccc(F)cc1F`, the Potency is 31.6 µM (active).

Take `CCOc1ccc(NC(=O)CSc2nc3c(c(=O)n2-c2ccccc2OC)SCC3)cc1`: the max response, negative = inhibition was -2.8%. `COc1cc2c(=O)c(S(=O)(=O)c3ccc(C(C)C)cc3)cn(Cc3ccccc3C)c2cc1OC`: the max response, negative = inhibition is 19.9%.

On to `CC(C)c1ccc(Nc2nnc(SCC(=O)c3nnc(-c4ccccc4)o3)s2)cc1`, for which the Potency is 12.6 µM (active). With `Cc1c(Cl)cccc1NC(=O)C1CCCN(C(=O)c2cnn(-c3ccccc3)c2-n2cccc2)C1` (configuration not stated), the max response, negative = inhibition is 17.7%. Turning to `Cc1ccc(-n2c(SCC(=O)c3ccccc3)nc3c([nH]c4ccccc43)c2=O)cc1`, the max response, negative = inhibition is -13.1%.

For `COc1ccc(-n2c(=O)c3ccccc3n(Cc3ccccc3Cl)c2=O)cc1`, the max response, negative = inhibition is 6.51%. Still for that read-out and setting: to `O=C(CCCCn1c(=O)[nH]c2ccccc2c1=O)NCc1ccc2c(c1)OCO2` belongs 8.55%; to `O=C(NCc1ccco1)c1cc2sccc2n1Cc1ccc(F)cc1`, -11.7%. For the compound `COc1cccc(Cn2c(SCc3ccc(C(=O)N4CCC(C)CC4)cc3)nc3ccncc32)c1`, the max response, negative = inhibition was 6.55%. As to `Cc1nc(SCCOc2ccc(Cl)cc2)[nH]c(=O)c1Cc1ccccc1`, the max response, negative = inhibition is -8.31%. Still for that read-out and setting: the value for `CCOC(=O)c1c(SCC(=O)Nc2cccc(C)c2C)nc(=O)[nH]c1C` was 4.55%.

Turning to `COCCCNC(=S)NC(=O)c1ccc([N+](=O)[O-])cc1`, the max response, negative = inhibition was -9.94%.

Regarding `CNC(=O)/C(=C\C=C\c1ccccc1)NC(=O)c1ccc([N+](=O)[O-])cc1`, the max response, negative = inhibition is 1.75%. As for `COc1ccc(-c2nnc(SC(=O)N3c4ccccc4Sc4ccccc43)o2)cc1`, the Potency is 31.6 µM (active). As to `c1ccc(Nc2nc(-c3ccncc3)cs2)nc1`, the max response, negative = inhibition was 2.93%.

For `CC(C)C12CN3CC(C(C)C)(CN(C1)C3c1ccc(OCc3ccccc3)cc1)C2=O` (configuration not stated), the max response, negative = inhibition is 10.1%. `CC(C)(C)C(=O)c1cnc(Nc2ccccc2)s1`: the max response, negative = inhibition is -10.8%. Regarding `CC(CCCc1ccccc1)NC(=O)c1nn(-c2ccc(Cl)cc2)nc1CO` (configuration not stated), the max response, negative = inhibition is 4.3%. Regarding `CCCCN(CC)CCCNC(=O)c1nn(C)c2c1CS(=O)(=O)c1ccccc1-2`, the max response, negative = inhibition is 5.31%. `Cc1ccc(-n2ncc3c(=O)n(Cc4cccc(C(F)(F)F)c4)cnc32)cc1C`: the max response, negative = inhibition is 6.16%. Consider `O=C1CN(C(=O)Nc2ccccc2C(F)(F)F)C(c2ccccc2)c2c(sc3c2CCCC3)N1` (configuration not stated), for which the max response, negative = inhibition is -8.71%. Regarding `CCc1nn(CC(=O)N2CCN(c3cc(C)ccc3C)CC2)c(=O)c2cc3occc3n12`, the max response, negative = inhibition was 6.7%. With `COc1ccc(NC(=O)CCNS(=O)(=O)c2ccc3c(c2)CCCC(=O)N3)cc1Cl`, the max response, negative = inhibition is -2.51%.

In the case of `O=C(CSc1nc(C2CC2)nc2ccccc12)Nc1ccc2c(c1)OCCO2`, the max response, negative = inhibition is 2.26%. For `c1ccc2[nH]c(NCCN3CCOCC3)nc2c1`, the max response, negative = inhibition is -8.64%. On to `OC(COc1ccc2c(c1)CCC2)CN1CCN(c2cccc(Cl)c2)CC1` (configuration not stated), for which the max response, negative = inhibition was 1.52%. Regarding `COc1ccc(NC(=O)c2ccc3oc(=O)c(S(=O)(=O)c4ccc(F)cc4)cc3c2)c(OC)c1`, the max response, negative = inhibition was -3.78%. Regarding `Cc1ccccc1-n1c(=O)c2ccccc2n(Cc2ccc(F)cc2)c1=O`, the max response, negative = inhibition was 6.2%.

Take `CCCN1C(=O)C(O)(CC(=O)c2ccc(CC)cc2)c2cc(Br)ccc21` (configuration not stated): the max response, negative = inhibition was 2.6%. Same read-out and setting: to `CCOC(=O)C1=C(C)NC(C)=C(C(=O)OCC)C1c1ccccn1` belongs 6.72%; to `O=C(Nc1nc2c(s1)CCCC2)c1ccccc1F`, -4.21%. For the compound `CCOc1ccc(-c2cc3c(=O)n(CC(=O)NCc4ccc(OC)cc4)ccn3n2)cc1`, the max response, negative = inhibition was 4.06%.
